# Most compounds without a hit are left out; they make up all but 3.4% or so of the library.
# AmpC detergent = qHTS Inhibitors of AmpC Beta-Lactamase (assay with detergent) | P00811 | AmpC hydrolysis of nitrocefin, absorbance 480 nm, 0.01% Triton | Potency, µM (series often up to 114 µM), inactives show at the top dose activity change, negative = inhibition, hits mostly inhibitors | 0.041% of 370,000 active;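 further: 0% = no-compound wells and -100% = no-enzyme wells; nearly all actives have a fitted effect of over 25% in size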
# Target sequence (P00811 whole entry, looked up): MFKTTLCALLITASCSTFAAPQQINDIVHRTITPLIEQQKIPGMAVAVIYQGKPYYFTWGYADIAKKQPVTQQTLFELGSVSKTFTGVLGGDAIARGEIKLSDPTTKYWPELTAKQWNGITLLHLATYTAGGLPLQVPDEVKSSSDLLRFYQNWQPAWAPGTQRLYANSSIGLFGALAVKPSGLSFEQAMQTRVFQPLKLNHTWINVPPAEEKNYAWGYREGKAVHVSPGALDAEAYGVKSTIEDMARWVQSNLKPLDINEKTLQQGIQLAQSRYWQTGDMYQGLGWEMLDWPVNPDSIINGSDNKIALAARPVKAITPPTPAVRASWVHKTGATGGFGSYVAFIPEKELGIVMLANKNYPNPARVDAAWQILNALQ
#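 20 mM phosphate pH 7.0 + 0.01% (detergent screen) or 0.0001% Triton X-100; 5.3 nM AmpC reagent; cpd preinc 15 min RT; nitrocefin (800 uM stock) to start; A480 q20 s × 4 min; Activity was normalised to no-enzyme and no-compound control wells.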
# Sm TGR inh = qHTS Assay for the Inhibitors of Schistosoma Mansoni Peroxiredoxins. Potency, µM (titrated, usually from 114 µM), for the others: at the top dose activity change, negative = inhibition, actives largely listed as inhibitors. Schistosoma mansoni thioredoxin glutathione reductase (TGR), Q962Y6. 3% of 360,000 active. purified TGR, DTNB reduction, TNB absorbance 405 nm; further: nearly all actives have a fitted effect of over 60% in size
#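 First, TGR (20 nM dispensed) and NADPH were mixed with compound. Second, a 15 min room-temperature incubation followed. Third, further NADPH and then DTNB were added to start the reaction. Finally, TNB absorbance was monitored kinetically.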
# AmpC no deterg = qHTS Inhibitors of AmpC Beta-Lactamase (assay without detergent) | AID 485341, 2010 | Potency, µM (doses to about 57.1 µM), for inactives: top-dose activity change, negative = inhibition, hits mostly inhibitors | 0.52% of 330,000 active | AmpC nitrocefin hydrolysis, absorbance 480 nm, 0.0001% Triton | P00811;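 further: plate controls were no compound for no effect and no enzyme for full effect; nearly all actives have a fitted effect of over 20% in size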
#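 AmpC (5.3 nM in the dispensed reagent) in 20 mM phosphate pH 7.0 with 0.01% (detergent screen) or 0.0001% Triton X-100 was preincubated with compounds for 15 min at room temperature. Nitrocefin was then added from an 800 uM solution, and hydrolysis was followed at 480 nm.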
# FBPA Giardia inh = qHTS Assay for Inhibitors of Fructose-1,6-bisphosphate Aldolase from Giardia Lamblia; A8B2U2; purified Giardia FBPA; Potency, µM (highest dose often 59.6 µM), for the others: top-dose activity, negative = inhibition, most hits filed as inhibitors; 0.71% of 290,000 active; AID 2451, 2010; further: nearly all actives have a fitted effect of over 55% in size
#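 Giardia FBPA (40 nM reagent) was preincubated 10 min at RT with compound (up to 57.5 uM final), then substrate plus GAPDH/TPI/NAD/arsenate coupling system with diaphorase/resazurin was added; resorufin fluorescence (525/598 nm) was read after 20 min.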
# RE007 growth inh = qHTS Assay for Inhibitors of the HIV-1 protein Vpr; S. pombe RE007 Vpr strain, BacTiter-Glo ATP luminescence, 24 h; Potency, µM (series often up to 92.2 µM), inactives show top-dose activity change, negative = less growth, hits mostly inhibitors; 0.21% of 360,000 active; active means well fitted falling curve with a large enough effect; inconclusive means small, poorly fitted or top-dose-only effect; inactive means no such curve, though single readings can be large or run the other way; further: nearly all actives have a fitted effect of over 50% in size
#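 Fission yeast strain RE007, carrying one chromosomally integrated HIV-1 vpr copy, was seeded at OD 0.01 in PMG+AL medium with 23 nL pinned compound. After 24 h at 30 °C and 99% humidity, viability was read by BacTiter-Glo luminescence.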
# * = called active by the depositor; ? = inconclusive; / = no result given; [ ] = dose if it differs, or a comment. Unless noted, the call rests on the fitted dose curve; in most records, active means well fitted curve in the direction sought with a large enough effect; inconclusive means small, poorly fitted or top-dose-only effect, or another doubt; inactive means no such curve, though single readings can be large; an effect the other way counts as inactive or inconclusive. Unless noted, on the % scale 0 is the no-effect control and ±100 the full control effect; potency means the concentration at half of the fitted maximal effect.
SMILES,AmpC detergent,Sm TGR inh,AmpC no deterg,FBPA Giardia inh,RE007 growth inh
COc1ccc(C2CC(=O)C=C(NCc3ccc4c(c3)OCO4)C2)cc1 (centres undefined),8%,10%,-27%,-2%,4%
COc1ccccc1CN1CC(C(=O)NCCc2ccc(C)o2)CCC1=O (centres undefined),-1%,25µM*,140%,/,6%
COC(=O)C1CN(C(=O)c2ccc(OC(F)F)cc2)c2ccccc2O1 (centres undefined),?,-4%,-1%,1%,4%
CC(C)(C)c1ccc(C(=O)Nc2ccc(C=C(C#N)C#N)cc2)cc1,-4%,3.2µM*,-28%,-7%,-26%
CS/C(=C\[N+](=O)[O-])Nc1ccccc1,-1%,0.25µM*,/,0%,-20%
O=[N+]([O-])c1ccc(Cl)c(C2Nc3cccc4cccc(c34)N2)c1,0%,-26%,-40%,?,-23%
Cc1onc(-c2ccccc2)c1C(=O)OCC(=O)Nc1ccc(OC(F)(F)F)cc1,3%,-3%,-2%,/,-7%
CCOC(=O)c1c(N)sc2c1CCN(Cc1ccccc1)C2,/,/,/,18µM*,/
O=C(/C=C/c1ccco1)Nc1ccc(S(=O)(=O)N2CCOCC2)cc1,2%,?,-38%,0%,9%
Cc1cccc(C)c1NC(=O)Cn1cc(S(=O)(=O)Cc2ccc(F)cc2)c2ccccc21,2%,-3%,/,/,/
O=C(NCCC(=O)N(Cc1ccco1)Cc1cccs1)c1ccccc1Cl,-4%,45µM*,16%,/,0%
Cc1ccc2nc(N3C(=O)C(O)=C(C(=O)c4ccco4)C3c3ccc(C)o3)sc2c1 (centres undefined),5%,32µM*,-47%,-8%,-3%
O=C1CN(CC(=O)Nc2cccc(Cl)c2Cl)c2ccccc2N1,-15%,50µM*,-16%[11.4 µM],-12%,1%
COC(=O)c1ccccc1NC(=O)CN1C(=O)COc2ccccc21,-4%,-1%,/,/,/
O=C(NCc1cccc(F)c1F)C1CCC(=O)N(C2CC2)C1 (centres undefined),7%,-15%,58%,/,2%
CCC(Sc1nc2ccccc2c2nc(CCc3c(C)n[nH]c3C)nn12)C(=O)Nc1ccccc1F (centres undefined),7%,-3%,/,/,/
Oc1ccccc1/C=N/c1c(-c2ccco2)nc2ccccn12,-12%,50µM*,154%,?,-19%
CCCCN(C)Cc1c(C(=O)N2CCc3ccccc3C2)nc2ccc(Cl)cn12,-5%,45µM*,37%,1%,-12%
CC(=O)Oc1ccc(N2C(=O)CC(N3CCOCC3)C2=O)cc1 (centres undefined),-13%,22µM*,-10%,-1%,-2%
N#Cc1c(SCC(=O)Nc2nccs2)sc2c(O)cc(=O)[nH]c12,?,50µM*,-38%,?,10%
CNC(=S)Nc1cccc(-c2cnc3ccccc3n2)c1,?,11µM*,-30%,-11%,-3%
O=[N+]([O-])c1ccc(Nc2ccccc2)c2nonc12,-4%,?,-20%,1%,/
S=C(NCCc1ccccc1)Nc1nccs1,-2%,2.2µM*,-30%,/,-3%
CCOc1ccc(NC(=O)CCc2c(C)nc3cc(-c4ccc(Cl)cc4)nn3c2C)cc1,15%,6%,/,/,/
CCCc1cc(NCCN(C)C)n2c(nc3ccccc32)c1C#N,-4%,3%,-13%,-10%,-6%
CCOC(=O)C1CCCN(C(=O)Cn2cnc3c2c(=O)n(C)c(=O)n3C)C1 (centres undefined),-17%,16%,-9%,1%,-11%

# Assay outcomes from PubChem.
